Data on 40 compounds can be found in PubChem BioAssay (NCI).

About 79,000 compounds went through this panel and 15% of them were active in at least one assay; those are over-represented in the sample as a whole. A number with no mark means an inactive call. Cut-off read from the data, not from the text of the source: active = growth inhibition above about 70%; inactive = the rest.

The nature of this experiment: NCI Yeast Anticancer Drug Screen. Data for the mec2-1 strain (AID 157). To be noted: S. cerevisiae mec2-1 strain, at 50.0 µM, stronger effect = higher value. Put shortly: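 Cells of the genetically defined mec2-1 yeast strain are incubated with test compound. Inhibition of growth is calculated against vehicle-treated controls.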
Take `Cc1ccc(C(=O)C(O)c2ccc(C)cc2)cc1` (stereo not given): the growth inhibition is -34.6%.

Regarding `CC1(c2ccc(-c3ccccc3)cc2)NC(=O)NC1=O` (stereo not given), the growth inhibition is 10.3%.

With `N#CC(N)c1ccc(OCCCCCCCCCCOc2ccc(C(N)C#N)cc2)cc1` (stereo not given), the growth inhibition was 2.65%.

With `O=C1NC(=O)C(=C/C=C/C=C\C2C(=O)NC(=O)NC2=O)C(=O)N1`, the growth inhibition was -38.4%.

With `C=C(C)C(=O)OCCOCC(CC)CCCC` (stereo not given), the growth inhibition was -8.8%.

Regarding `CCCCCC(C/C=N/N(C)C)C(O)(C(F)(F)F)C(F)(F)F` (stereo not given), the growth inhibition is 2.1%.

Consider `CCOc1ccc(NC(=O)C(=O)CC(=O)c2sc(NNC(C)=O)nc2C)cc1`, for which the growth inhibition was 2.95%.

For `COc1ccc(Cc2ccccc2C(=O)c2ccc(OC)cc2)cc1`, the growth inhibition is -13.8%.

For the compound `COc1c(C(=O)O)ccc(C(=O)NCCCCCN(O)C(=O)CCC(=O)NCCCCCN(O)C(=O)CCC(=O)NCCCCCN(O)C(C)=O)c1OC`, the growth inhibition is 4.25%.

With `O=C1OC(c2ccc(Cl)cc2)=N/C1=C\c1c(Cl)cccc1Cl`, the growth inhibition is -1.3%.

For the compound `CCOC(=O)C1=C(C)Oc2cc3c(cc2C1c1ccc(OC)cc1)OCO3` (stereo not given), the growth inhibition is 5.8%.

For the compound `COc1ccc(-c2c3c(nc4nc(SCC(=O)c5ccc(Br)cc5)nc(N)c24)CCCC3)cc1OC`, the growth inhibition was -17.2%.

As to `CCCC1(C)OCC(CCl)O1` (stereo not given), the growth inhibition was -28.4%.

With `CCCCCCCCCCCC(=O)Nc1ccc(C(C)C)cc1`, the growth inhibition was -7.6%.

For `COC(=O)C(O)(C(=O)OC)C1=C(N)C(=O)c2ccccc2C1=O`, the growth inhibition was 17.1%.

In the case of `CC12CCC3c4ccc(OC(=O)C56C=CC(=O)C5C5C=CC6CC5)cc4CCC3C1CCC2=O` (stereo not given), the growth inhibition was -16.8%.

In the case of `COC(=O)CCc1cc(=O)oc2ccc3cc(CC(=O)OC)oc3c12`, the growth inhibition was -7.65%.

As for `CCCCOC(=O)c1ccc(O)cc1.[Zn+2]`, the growth inhibition was -11.6%.

In the case of `CC(=O)C1=C(O)C2(O)C(=O)c3c(c(C)c4ccc(C)c(O)c4c3O)CC2C(N)C1=O` (stereo not given), the growth inhibition is 38.1%.

In the case of `O=C1CCCCC1CN1CCOCC1` (stereo not given), the growth inhibition was -24.2%.

Consider `Cc1ccc(/C=C(/C#N)C(N)=O)cc1`, for which the growth inhibition was 0.05%.

In the case of `O=C(CNc1ccc(Cl)cc1Cl)NC1C=Cc2ccc(S(=O)(=O)Nc3ccc(Cl)cc3Cl)cc2C1=O` (stereo not given), the growth inhibition is 20.4%.

Regarding `CC1(C)C(CC(=O)O)CC1C(=O)O` (stereo not given), the growth inhibition is -0.7%.

With `CC(O)CNC(=O)C(C)O` (stereo not given), the growth inhibition is -27.6%.

On to `CC1(C)[C@@H]2C[C@H]1[C@@H](Cc1cccc(C[C@H]3c4cc(-c5ccccn5)ncc4[C@H]4C[C@@H]3C4(C)C)c1)c1cc(-c3ccccn3)ncc12`, for which the growth inhibition is 28.2%.

With `COC(=O)CC(NC(=O)OCc1ccccc1)C(=O)NCC(=O)NCC(=O)O` (stereo not given), the growth inhibition was 12.7%.

On to `C=CCCc1cc(OC)ccc1C(=O)C(C)C`, for which the growth inhibition is -17.8%.

For `CCOC(=O)Nc1cc(C(F)(F)F)ccc1F`, the growth inhibition was -16.2%.

`c1csc(-c2nn3c(C45CC6CC(CC(C6)C4)C5)nnc3s2)c1`: the growth inhibition is -15.3%.

Consider `Cc1c2ccn3c(=O)c4ccccc4cc3c2c(C)c2c1[nH]c1ccccc12`, for which the growth inhibition is 15.2%.

Turning to `O=C(O)c1cc(-c2ccccc2)nc2c(Cl)cc(Cl)cc12`, the growth inhibition is -28.8%.

`CCOC(=O)C(CN1CCN(CC(NC=O)(C(=O)OCC)C(=O)OCC)CC1)(NC=O)C(=O)OCC`: the growth inhibition is -28.3%.

Take `COc1cc(C2c3cc4c(c(OC(=O)c5ccncc5)c3CC3COC(=O)C32)OCO4)cc(OC)c1OC` (stereo not given): the growth inhibition is -11.6%.

For the compound `O=C(O)C1CCCCN1C(=O)c1ccccc1` (stereo not given), the growth inhibition was -8.4%.

For `O=C1OC(c2cccc(Cl)c2)=N/C1=C\c1ccc(Cl)cc1`, the growth inhibition is 16.6%.

In the case of `CC1=C(C#N)C(C#N)(C#N)C(NN(C)C)C1` (stereo not given), the growth inhibition is 20.9%.

Regarding `S=C1c2cc(Cl)ccc2NC(=NC2CCCC2)C2CSCN12` (stereo not given), the growth inhibition was 14.7%.

Regarding `CCCCCCCCO[Si](OCCCCCCCC)(OCCCCCCCC)OCCCCCCCC`, the growth inhibition is -26.3%.

Consider `C=CC(C)(CCC=C(C)C)OC(C)=O` (stereo not given), for which the growth inhibition is 5.75%.

Take `COc1cc(/C=C/c2cc(/C=C/c3ccc(O)c(OC)c3)c([N+](=O)[O-])cc2[N+](=O)[O-])ccc1O`: the growth inhibition is 23.8%.
